# Measurements: PubChem BioAssay (NCI)
# Compounds without any hit were thinned out: in the full panel of roughly 83,000, 20% have a hit.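 For each line, cells grew in 96-well plates with the test compound present at a single concentration for 48 hours.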 Calls of active or inactive are those of the source.
# Tested on: NCI-H23 lung
# Experiment: NCI-60 one-dose screen, 48 h (100 = growth as untreated, 0 = no growth, -100 = all killed)
# Conditions: 10 µM unless noted
# Protocol: Growth inhibition of the NCI-H23 human Non-Small Cell Lung tumor cell line is measured as a screen for anti-cancer activity. Cells are grown in 96 well plates and exposed to the test compound for 48 hours. Compounds are tested at a single concentration, which is 10^-5 M for most compounds. The reported endpoint is percent growth (GI% or GIPRCNT), where numbers from 0 - 100% represent growth inhibition, and numbers from -100% - 0 represent cell death. For example, a value of 40 represents 60% growth inhibition. A value of 0 means no net growth occurred over the course of the experiment. A value of -40 indicates 40% of cells at the beginning of the experiment died by the end of the experiment. A value of -100 means all cells are dead at the end of the experiment.
# NCI-60 Human Tumor Cell Lines Screen was performed using the standard one-dose NCI protocol, which is described in more detail at https://dtp.cancer.gov/discovery_development/nci-60/default.htm.
# Compounds with GIPRCNT values below 10 were considered active. Activity score was based on GIPRCNT using the following formula: […]
# Score is 0 for GIPRCNT values of 100 or above, 50 for GIPRCNT values of 0, and 100 for GIPRCNT values of -100.
row,SMILES,growth
1,COc1cc(-c2csc(NC(=O)Nc3ccc(Cl)cc3)n2)cc(OC)c1OC,11.3% (inactive)
2,CCCCn1c2cc(OCc3cn(-c4ccc(Cl)cc4)nn3)ccc2c2ccnc(C)c21,32.4% (inactive)
3,O=C(CCl)N1CCCc2ccccc21,101% (inactive)
4,Cc1[nH]c(N=Nc2ccccc2)nc1N=Nc1ccccc1,36.3% (inactive)
5,COc1cccc2c1-c1ccccc1C2=O,43.1% (inactive)
6,COc1cccc(NC(=O)Nc2ccc(Oc3ncnc4[nH]c(C)c(C)c34)cc2)c1,70.7% (inactive)
7,C=C1C(=O)O[C@H]2[C@H]1CC/C(COC(=O)Nc1nc3ccccc3[nH]1)=C\CC[C@@]1(C)O[C@@H]21,70.9% (inactive)
8,O=C1Nc2ccccc2C12C=C(c1ccccc1)Nc1c2c(-c2ccccc2)nn1-c1ccccc1 (stereo not given),84.1% (inactive)
9,CCCCCCCc1n(Cc2ccc3ccccc3c2)c2ccccc2[n+]1Cc1ccc2ccccc2c1,-76.9% (active)
10,COC1=CC=CC2(OC)C3(O)CCCc4cccc(c43)N3C(=O)COC132 (stereo not given),96.1% (inactive)
11,O=C(Nc1cccc(-c2cccc(F)c2)c1)C1CCN(Cc2cccc3cccnc23)CC1,69.2% (inactive)
12,O=C(Nc1ccc(N=Cc2ccccc2O)cc1)NC1C=c2ccccc2=CC1 (stereo not given),100% (inactive)
13,CC(C)Cc1cc(CNC(=O)C2[C@H]3CN(C(=O)c4ccccc4)C[C@@H]23)nn1-c1ccccc1 (stereo not given in full),96.3% (inactive)
14,COc1cc(C2=NN(C(C)=O)C(c3cccc(Nc4ccnc5cc(C(F)(F)F)ccc45)c3)C2)cc(OC)c1OC (stereo not given),62.8% (inactive)
15,O=C1CC23OC(C(O)c4ccccc4N12)C1C(c2ccccc2)=NOC13 (stereo not given),66.7% (inactive)
16,Nc1n[nH]c2cccc(C#Cc3cccc(NC(=O)c4cc(N5CCOCC5)cc(C(F)(F)F)c4)c3)c12,45% (inactive)
17,COC(=O)/C=C1\SC(=Nc2ccc(C(F)(F)F)cc2)N(CCc2c[nH]c3ccccc23)C1=O,-4.71% (active)
18,O=CN1N=C(c2ccc(Cl)cc2)CC1c1cccc(Nc2ccnc3cc(C(F)(F)F)ccc23)c1 (stereo not given),50.6% (inactive)
19,N#CC(C#N)=C1NC(c2ccccc2)=C(c2ccccc2)C(c2ccccc2Cl)=C1C#N,93.5% (inactive)
20,Nc1c(C(=O)Nc2ccccn2)sc2nc3c(cc12)C(=O)CCC3,46.1% (inactive)

row,SMILES,growth
1,N#Cc1ccc(N2Cc3cc(Cl)ccc3OC3=C2C(=O)N(Cc2ccccc2)C3=O)cc1,10.8% (inactive)
2,Cc1nnc(/N=C2\NC(=O)/C(=C/c3ccc(N(C)C)cc3)S2)s1,81.7% (inactive)
3,Nc1ccccc1NC(=O)c1ccc(CSc2nc(N3CCOCC3)c3cccn3n2)cc1,22.5% (inactive)
4,CC(=O)OCC1SC(OC(C)=O)C(NC(=O)/C=C/CCl)C(OC(C)=O)C1OC(C)=O (stereo not given),99.7% (inactive)
5,CCCCn1c(=O)c(/C=C/C(=O)/C=C/c2cc3ccccc3n(CCCC)c2=O)cc2ccccc21,-7.39% (active)
6,COc1cc2nc3c(=O)n(-c4ccc(C#N)cc4)cnn3c(=O)c2cc1OC,98.3% (inactive)
7,C=C1C(=O)O[C@H]2[C@H]1CC/C(COC(=O)c1cc3ccccc3o1)=C\CC[C@@]1(C)O[C@@H]21,32.8% (inactive)
8,CCCn1c2cc(OCc3cn(-c4ccc(Br)cc4)nn3)ccc2c2ccnc(C)c21,81.7% (inactive)
9,CN1C(=O)c2cc(Cl)nc3c(NC(=O)c4cccc(Cl)c4)c(Cl)c(NC(=O)c4cccc(Cl)c4)c1c23,18.7% (inactive)
10,c1ccc2nc(N3CCOCC3)c(N3CCCCC3)nc2c1,95.6% (inactive)
11,C#CCN(CCCOc1ccc(Cl)cc1Cl)CCCSC(=O)CCCCCN1/C(=C\C=C2/CCCC(/C=C/C3=[N+](CCCCCC(=O)[O-])c4ccccc4C3(C)C)=C2Cl)C(C)(C)c2ccccc21,45.3% (inactive)
12,COc1ccc(C(=O)c2cc(OC)c(OC)c(OC)c2)cc1OC(=O)CCl,24% (inactive)
13,CCOC(=O)C1=C(C)n2nc(CC#N)c(C#N)c2NC1c1ccc(CC)cc1 (stereo not given),85.6% (inactive)
14,CC1=C(CCCOC(=O)NCCCl)C2=C(C)C3(CC3)[C@@](C)(O)C(=O)C2=C1,-0.524% (active)
15,COc1cc(C2=NNC(c3ccc(N(C)C)cc3)C2)cc(OC)c1OC (stereo not given),36.1% (inactive)
16,Nc1cc(N)nc(SCC(=O)O)n1,102% (inactive)
17,COc1ccc(-c2[nH]c3ccccc3c2C=C(C#N)C#N)cc1,2.52% (active)
18,COc1cc(-c2csc(NC(=O)Nc3cc(Cl)cc(Cl)c3)n2)cc(OC)c1OC,23.7% (inactive)
19,COc1ccc2nc(-c3ccc(Cl)cc3)cc(C(=O)N3N=C(c4ccc(N)cc4)CC3c3ccccc3)c2c1 (stereo not given),62% (inactive)
20,CC(=O)Oc1c2c(nc3c1c1ccccc1n3Cc1ccccc1)-c1ccccc1C2,72% (inactive)
